# Sm TGR inh: S. mansoni TGR enzyme inhibition; Q962Y6; purified TGR, DTNB reduction, TNB absorbance 405 nm; Potency, µM (series often up to 114 µM), without a hit: at the highest dose activity change, negative = inhibition, usual class: inhibitors; 360,000 compounds, 3% hits; AID 485364; active = well fitted inhibition curve with a large enough effect; inconclusive = small, poorly fitted or top-dose-only effect; inactive = no such curve, though single readings can be large or run the other way; note: % is set by controls: 0 for no effect and ±100 for the full control effect; nearly all actives have a fitted effect of over 60% in size
#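 TGR 20 nM + NADPH 100 uM (dispensed conc.), cpd preinc 15 min RT; start with NADPH (500 uM addition) then DTNB (15 mM addition). Kinetic TNB absorbance, 405 nm filter. Four-parameter Hill fit across titration.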
# SARS PLP yeast: inhibitors of SARS-CoV papain-like protease in yeast; S. cerevisiae expressing SARS-CoV PLpro, growth rescue; Potency, µM (top dose mostly 32.9 µM), without a hit: at the highest dose activity, positive = growth rescue, actives largely listed as activators; 330,000 compounds, 0.19% hits; calls by dose curve; note: 0% is about no effect; nearly all actives have a fitted effect of over 55% in size
# An asterisk follows results filed as active; ? = inconclusive; · = not tested or not shown; [ ] = remark or other dose. A selection: hits, their analogues and other compounds. The true share with any hit is near 3%. Potency is the fitted concentration of half-maximal effect.
SMILES,Sm TGR inh,SARS PLP yeast
Clc1ccccc1C(c1nnnn1Cc1ccco1)N1CCN(Cc2ccco2)CC1 (centres undefined),31.6µM*,2.1%
O=C(Nc1ccc(N2CCOCC2)nc1N1CCOCC1)c1cccc(C(F)(F)F)c1,6.6%,0.9%
Cc1ccc(NC(=S)NC(=O)/C=C/c2ccco2)c(O)c1,17.8µM*,-1.6%
COc1ccc(OC)c(NC(=O)c2ccc3nc(C(C)C)oc3c2)c1,6.5%,·
CCC(C(=O)Nc1cc(-c2nc3cccnc3s2)ccc1C)c1ccccc1 (centres undefined),-9.2%,·
Cc1cccc(C)c1NC(=O)CNC(=O)c1ccc(S(=O)(=O)NCc2ccco2)cc1,20µM*,-2.4%
CC(=O)[C@H]1[C@@H]2C(=O)N(c3cccc(Cl)c3)C(=O)[C@@H]2[C@H]2c3ccccc3C=CN21,15.8µM*,-8.8%
CC1(C)CC2CC(C)(CN2Cc2cccc([N+](=O)[O-])c2)C1 (centres undefined),0.0%,1.6%
COc1ccc(N=C2NC(=O)/C(=C\c3ccco3)S2)cc1,28.2µM*,-0.6%
Cc1ccc(NC(=O)CN2CCN(C3CCCCC3)C(=O)C2=O)cc1C,1.2%,·
O=C(Nc1ccc(Oc2ccccc2)nc1)C1CCCCN1Cc1cccc(O)c1 (centres undefined),5.2%,-6.4%
CC(C)c1nn2c(=O)cc(COC(=O)c3ccccc3NC(=O)c3cccs3)nc2s1,3.2%,·
COc1ccc(-c2c(C#Cc3ccsc3)c3ccccc3n2C)cc1,20µM*,-13.8%
COCCn1c(N/N=C(C)/C=C/c2ccccc2)nc2c1c(=O)[nH]c(=O)n2C,25.1µM*,0.2%
Cc1cccc(N2C(=O)CC(N3CCN(c4cccc(C(F)(F)F)c4)CC3)C2=O)c1 (centres undefined),?,-10.4%
COc1ccc(CCCc2nnc(SCC(=O)Nc3cc(F)ccc3C)o2)cc1,-0.7%,·
COc1cccc(-c2cc(C(F)(F)F)nc(NCc3ccc(F)cc3)n2)c1,-1.6%,·
COc1ccc(OC)c(-c2noc(CSc3nnc(Cc4ccccc4)n3-c3cccc(C)c3)n2)c1,-4.0%,·
COc1cccc(N2CCN(C3CC(=O)N(c4cccc(Cl)c4)C3=O)CC2)c1 (centres undefined),44.7µM*,-13.4%
CCOC(=O)N1CCC(NC(=O)CS(=O)Cc2nc(-c3ccccc3C)oc2C)CC1 (centres undefined),12.6µM*,-0.6%
O=C(N/N=C/c1ccncc1)c1ccccc1[N+](=O)[O-],-10.8%,1.5%
COc1ccc(N=Cc2nc(-c3ccccc3)oc2OC(C)=O)cc1,?,-0.5%
Cc1c(NC(=S)NC(=O)c2sc3ccccc3c2Cl)cccc1C(=O)O,3.16µM*,-2.6%
COC(=O)c1c(N2C(=O)[C@H]3[C@@H](C2=O)[C@]2(C(=O)Nc4c2ccc(C)c4C)N2CCC[C@@H]32)sc(C)c1C,56.2µM*,-9.2%
CCCN1C(=O)/C(=C/c2ccco2)SC1=Nc1ccc(OC)cc1,50.1µM*,-3.1%
SMILES,Sm TGR inh,SARS PLP yeast
C[C@H]1c2cccc(O)c2C(=O)C2C(=O)C3(O)C(=O)C(C(N)=O)C(=O)[C@@H](N(C)C)[C@@H]3[C@@H](O)[C@@H]21 (some centres undefined),·,12.9%
CSc1ccc(CCNC(=O)C2CCN(c3nc4ccccc4nc3C(F)(F)F)CC2)cc1,11.2%,·
CCOC(=O)c1ccccc1NC1(c2ccc(OC)cc2)C(=O)c2ccccc2C1=O,4.3%,·
O=C1CC(c2ccco2)Sc2nc3ccccc3n21 (centres undefined),50.1µM*,-2.4%
CCc1cccc(NC(=O)C2CCCN2S(=O)(=O)c2ccc3nc(-c4ccccc4)[nH]c3c2)c1 (centres undefined),1.9%,·
O=C(Nc1ccc2oc(-c3cccnc3)nc2c1)c1ccc([N+](=O)[O-])o1,·,-1.1%
CN(C)CCN(Cc1ccccc1)S(=O)(=O)c1ccc(-c2cc(C(F)(F)F)on2)s1,9.3%,·
COc1ccc(C2NC3=C(CCC3)C3(C#N)C4(N=C(N)C23C#N)OCCO4)cc1 (centres undefined),-34.3%,7.8%
CCC(=O)Nc1ccccc1-c1nc2ccccc2n(CC(=O)c2ccc(Cl)cc2)c1=O,-14.7%,·
COC(=O)COC(=O)c1ccc(Oc2nc(OC)nc(N(C)C)n2)cc1,2.24µM*,6.6%
CCOc1ccc(CNC(=O)Cn2nc(C)c3sc4ccccc4c3c2=O)cc1,-17.9%,·
O=C(Nc1ccccc1Cl)c1cc2c(-c3ccccc3)nn(-c3ccccc3)c2s1,4.1%,·
CCOc1ccc2[nH]c(=O)c(C(c3nnnn3Cc3ccco3)N3CCN(C)CC3)cc2c1 (centres undefined),?,-5.5%
O=C(CSc1oc(-c2cccs2)nc1S(=O)(=O)c1ccccc1)Nc1ccc(F)cc1,5.5%,·
COc1ccc(O)c(/C=N/n2c(-c3ccco3)csc2=Nc2cccnc2)c1,-15.8%,-4.3%
COC(=O)c1ccc(CN2[C@H](C(=O)OC)C[C@@]3(O)[C@H](O)[C@H](O)[C@H](O)C[C@@H]23)cc1,1.7%,1.5%
CCOC(=O)c1ccc(NC(=O)c2cc3sccc3n2Cc2ccc(Cl)cc2)cc1,0.1%,·
CSc1cccc(NC(=S)N2CCC(N(C)C(C)C)CC2)c1,-29.0%,-4.6%
CCOc1ccc(-n2c(SCc3ccccc3)nc3c([nH]c4ccccc43)c2=O)cc1,3.6%,·
CC(=O)c1ccc(Nc2nc3c(S(=O)(=O)c4ccccc4)nnn3c3ccc(Cl)cc23)cc1,-0.5%,·
COc1cc(NC(=O)c2cnc3c(-c4ccc(F)cc4)c(C)nn3c2C)cc(OC)c1,-9.6%,·
CCCN(CC(=O)Nc1ccccc1C)C(=O)c1ccc2ccccc2n1,-4.8%,-1.8%
COCCNC(=O)CCC1CCN(Cc2cccc(-c3ccc(C)o3)c2)CC1,39.8µM*,-4.0%
COCCCNC(=O)CC(c1cc(OC)c(OC)c(OC)c1)N1Cc2ccccc2C1=O (centres undefined),2.8%,·
O=c1c(C(c2ccc(Cl)cc2)c2c(O)nc3n(c2=O)CCCS3)c(O)nc2n1CCCS2,1.78µM*,-0.3%
SMILES,Sm TGR inh,SARS PLP yeast
NC(=O)c1c(NC(=O)CS(=O)(=O)c2ccc(Cl)cc2)sc2c1CCCC2,-5.7%,·
O=C(/C=C/c1ccco1)Nc1sc2c(c1C(=O)O)CCC2,39.8µM*,-20.6%
Cn1c(=O)c2ccccc2n2c(=S)[nH]nc12,2.1%,2.6%
Cc1ccc(-n2nc3cc(C)c(NC(=O)COc4ccccc4)cc3n2)cc1,16.0%,·
Cc1c(C)[n+](=O)c2c(n1[O-])CCC2,-1.5%,-2.1%
Cc1cnccc1CN(C)Cc1cn(C)nc1-c1cccc(Cl)c1,?,-0.9%
CCCN1C(=O)CC(c2ccco2)Sc2ccccc21 (centres undefined),14.1µM*,-4.1%
Cc1ccc(CN(Cc2cccnc2)C(=O)CN2C(=O)COc3ccccc32)o1,10µM*,-2.2%
CN(C)[C@@H]1C(=O)C(C(N)=O)=C(O)[C@@]2(O)C(=O)C3=C(O)c4c(O)cccc4[C@@](C)(O)C3[C@H](O)C12 (some centres undefined),8.91µM*,·
COc1ccc(CNC(=O)CCS(=O)(=O)c2ccc3c(c2)NC(=O)CS3)cc1,12.6µM*,2.3%
c1ccc2c(c1)ncc1cccn12,10.4%[11.4 µM],1.5%
COC(=O)c1c(N2C(=O)[C@H]3[C@@H](C2=O)[C@]2(C(=O)Nc4c(C)cc(C)cc42)N2CCC[C@@H]32)sc(C)c1C,-19.0%,2.6%
CCN1C(=O)CC(N2CCN(c3ccc(Cl)cc3)CC2)C1=O (centres undefined),0.1%,0.8%
COc1cc(C(CN)CC(=O)O)ccc1O (centres undefined),-18.7%,0.0%
CC(=O)CCS(=O)(=O)c1ccc(Oc2ccc(S(=O)(=O)CCC(C)=O)cc2)cc1,10µM*,5.5%
Cc1cc(CN2CCCC(CNC(=O)c3ccc(F)cc3)C2)cc(C)c1O (centres undefined),35.5µM*,0.7%

# Assay outcomes (PubChem)
